According to PubChem BioAssay (NCATS):
Records with an inconclusive call do not appear. Calls of active or inactive are those of the source. Unless noted, how the calls were made is not given here.

How the values were obtained:
[1] = qHTS profiling of the MIPE4 collection as inhibitors of Plasmodium falciparum (3D7) proliferation (AID 743344);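 further: scaled between DMSO vehicle wells and 0.29 µM artemisinin as full inhibition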; settings: P. falciparum 3D7 in erythrocytes, SYBR Green DNA fluorescence, 72 h; at 28.5 µM unless noted
Method in brief: (§1)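 Erythrocytes infected with P. falciparum (0.3% parasitemia, 2.5% hematocrit) incubated with compounds 72 h at 37 C, 5% CO2. Lysis with saponin/Triton buffer containing SYBR Green I, overnight at room temperature in the dark; DNA fluorescence (485/535 nm) normalised to 0.29 uM artemisinin and DMSO.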

[2] = qHTS profiling of the MIPE4 collection as inhibitors of Plasmodium falciparum (DD2) proliferation (AID 743345); settings: P. falciparum Dd2 in erythrocytes, SYBR Green DNA, 72 h; at 28.5 µM unless noted
Method in brief: as §1

[3] = qHTS profiling of the MIPE4 collection as inhibitors of Plasmodium falciparum (DD2) proliferation (Rep 2) (AID 743346); settings: P. falciparum Dd2 in erythrocytes, SYBR Green DNA, 72 h; at 28.5 µM unless noted
Method in brief: as §1

[4] = qHTS profiling of the MIPE4 collection as inhibitors of Plasmodium falciparum (HB3) proliferation (AID 743347);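 further: plate controls were DMSO vehicle wells for no effect and artemisinin wells for full effect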; settings: P. falciparum HB3 in erythrocytes, SYBR Green DNA, 72 h; at 28.5 µM unless noted
Method in brief: as §1

[5] = High-throughput drug toxicity screening in the BPDCN cell line Gen2.2 (AID 1224824); settings: Gen2.2 BPDCN cells; at 45.8 µM (top of the series) unless noted;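 further: cells exposed to compounds for 48 h before reading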
Method in brief: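 Gen2.2 cells, 500 per well in phenol red-free RPMI with 10% FBS, exposed to compounds 48 h at 37 C, 5% CO2; viability by CellTiter-Glo luminescence. Percent activity scaled to DMSO (100%) and 9.2 uM bortezomib final (0%).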

[6] = High-throughput drug toxicity screening in the BPDCN cell line Cal-1 (AID 1224825); settings: Cal-1 BPDCN cell viability, qHTS; at 45.8 µM (top of the series) unless noted
Method in brief: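 500 Cal-1 cells/well, RPMI + glutamine + 10% FBS (phenol red-free); cpd added by pin tool; 48 h, 37C, 5% CO2; CTG 15 min RT, lumi read. Normalised: DMSO 100%, bortezomib 9.2 uM 0%.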

[7] = qHTS assay for measurement of the activity of small molecule inhibitors on Zika virus induced Caspase-3 activity in human iPSC derived neural progenitor cells (hNPCs) (AID 1224857; active means well fitted curve in the direction sought with a large enough effect; an effect the other way counts as inactive or inconclusive; further: nearly all actives have a fitted effect of over 65% in size; further: potency means the concentration at half of the fitted maximal effect)
Method in brief: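 Quantitative HTS format: human iPSC neural progenitors, 1 h compound pretreatment, ZIKV 2 FFU/cell for 6 h at 37 C. Percent inhibition derived from luminescent caspase-3/7 signal between uninfected and infected controls.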

[8] = qHTS assay for measurement of the activity of small molecule inhibitors on Zika virus induced Caspase-3 activity in human astrocytoma cells (AID 1224859; active means well fitted curve in the direction sought with a large enough effect; an effect the other way counts as inactive or inconclusive; further: potency means the concentration at half of the fitted maximal effect)
Method in brief: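 Readout is luminescence from Caspase-Glo 3/7 added after a 6 h ZIKV infection (2 FFU/cell) of compound-pretreated (1 h) SNB-19 cells; data expressed as % inhibition versus uninfected and infected wells.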

[9] = qHTS Screen of the MIPE 4.0 Collection Against Ewings Sarcoma (TC71) (AID 1259253; active means well fitted curve in the direction sought with a large enough effect; an effect the other way counts as inactive or inconclusive; further: nearly all actives have a fitted effect of over 40% in size; further: potency means the concentration at half of the fitted maximal effect)
Method in brief: (§2)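 Cells plated in serum-containing RPMI (5% FBS) and treated with compound dilutions for 48 h. Readout luminescent viability; normalization relied on vehicle (no inhibition) and media-only columns (full inhibition).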

[10] = qHTS Screen of the MIPE 4.0 Collection Against Ewings Sarcoma (EW8) (AID 1259255; active means well fitted curve in the direction sought with a large enough effect; an effect the other way counts as inactive or inconclusive; further: nearly all actives have a fitted effect of over 35% in size; further: potency means the concentration at half of the fitted maximal effect;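 on viability: 100% = DMSO-treated cells and 0% = medium-only wells without cells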)
Method in brief: as §2

[11] = qHTS Screen of the MIPE 4.0 Collection Against Ewings Sarcoma (TC32) (AID 1259256; active means well fitted curve in the direction sought with a large enough effect; an effect the other way counts as inactive or inconclusive; further: nearly all actives have a fitted effect of over 45% in size; further: potency means the concentration at half of the fitted maximal effect)
Method in brief: as §2

[12] = P-glycoprotein substrates identified in KB-3-1 adenocarcinoma cell line, qHTS therapeutic library screen (AID 1346986; active means well fitted curve in the direction sought with a large enough effect; an effect the other way counts as inactive or inconclusive; further: nearly all actives have a fitted effect of over 60% in size)
Method in brief: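 Cells seeded 500/well in DMEM/10% FCS; compounds pinned in dose-response; 72 h incubation; CellTiter-Glo added, 5 min, luminescence. KB-8-5-11 run ±tariquidar to test reversal of P-gp resistance.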

[13] = qHTS assay to identify small molecule inhibitors of chordoma cells - UCH-2 (AID 1259356; active means well fitted curve in the direction sought with a large enough effect; an effect the other way counts as inactive or inconclusive; further: on the % scale 0 is the no-effect control and ±100 the full control effect)
[14] = qHTS profiling for inhibitors of Plasmodium falciparum (HB3) proliferation (AID 743324; active means well fitted curve in the direction sought with a large enough effect; an effect the other way counts as inactive or inconclusive;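 further: 100% = DMSO vehicle wells and 0% = artemisinin-treated control wells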); settings: Plasmodium falciparum HB3 blood-stage proliferation; at 28.7 µM (top of the series) unless noted
Method in brief: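 P. falciparum HB3 grown in erythrocytes (0.3% parasitemia, 2.5% hematocrit final) with compound for 72 h at 37 C, 5% CO2. Parasite DNA detected by SYBR Green after saponin/triton lysis overnight; normalized to 0.29 uM artemisinin and DMSO.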

[15] = qHTS Screen of the MIPE 4.0 Collection Against Ewings Sarcoma (RDES) (AID 1259252; active means well fitted curve in the direction sought with a large enough effect; an effect the other way counts as inactive or inconclusive; further: nearly all actives have a fitted effect of over 35% in size; further: potency means the concentration at half of the fitted maximal effect)
Method in brief: as §2

[16] = Identifying Small Molecule Inhibitors of Pancreatic Cancer Stem Cells (SN12C, Spheroid) (AID 1259360; active means well fitted curve in the direction sought with a large enough effect; an effect the other way counts as inactive or inconclusive; further: potency means the concentration at half of the fitted maximal effect); settings: Potency: SN12C spheroid viability
Method in brief: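 Cytotoxicity read by CellTiter-Glo luminescence after 48 h compound exposure at 37C; percent activity scaled between DMSO-treated cells and cell-free wells. Spheroid formats used cells pre-formed 14 days in stem cell media on hydrogel.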

[17] = Identifying Small Molecule Inhibitors of Pancreatic Cancer Stem Cells (A278, Adherent) (AID 1259361; active means well fitted curve in the direction sought with a large enough effect; an effect the other way counts as inactive or inconclusive; further: nearly all actives have a fitted effect of over 35% in size)
Method in brief: (§3)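 Pre-formed 14-day tumor spheroids or adherent cells dosed and incubated 48 h, 37C, 5% CO2. Viability assessed by CellTiter-Glo.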

[18] = Identifying Small Molecule Inhibitors of Pancreatic Cancer Stem Cells (SN12C, Adherent) (AID 1259358; active means well fitted curve in the direction sought with a large enough effect; an effect the other way counts as inactive or inconclusive;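 further: cell survival measured after 48 h of compound exposure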)
Method in brief: as §3

SMILES | parasite growth, % of DMSO control [1] | parasite growth remaining, % of DMSO control (lower = more inhibition) [2] | parasite growth, % of control (lower = inhibition) [3] | growth, % of control [4] | cell viability, % of control (lower = more cytotoxic) [5] | viability (% of control) [6] | Potency [7] | Potency [8] | Potency [9] | Potency [10] | Potency [11] | Potency [12] | outcome [13] | remaining proliferation (% of control), lower = more inhibition [14] | Potency [15] | Potency [16] | IC50 (viability decrease) [17] | Potency [18]
COc1ccc(Cn2ccc3ccc(C(=O)NO)cc32)cc1 | 4.8% | 13.4% | 8.17% | 3.68% | 250% | 19.7% | inactive | inactive | 13.2 µM (active) | 14.8 µM (active) | 11.8 µM (active) | inactive | – | – | – | – | – | –
NCC1CCC(C(=O)O)CC1 (stereo unspecified) | 428% | 105% | 104% | 159% | 110% | 115% | inactive | inactive | 9.35 µM (active) | inactive | – | – | inactive | – | – | – | – | –
CN1c2ccccc2C(=O)N2CCc3c([nH]c4ccccc34)C21 (stereo unspecified) | 94.3% | 103% | 90.2% | 55% | 54.1% | 97% | inactive | inactive | 23.5 µM (active) | inactive | 14.8 µM (active) | – | – | – | – | – | – | –
COc1cc([C@@H]2c3cc4c(cc3[C@@H](O[C@@H]3O[C@@H]5CO[C@@H](C)O[C@@H]5[C@H](O)[C@@H]3O)[C@H]3COC(=O)[C@H]23)OCO4)cc(OC)c1O | 10.3% | 11% | 140% | 4.48% | 57.1% | 8.03% | inactive | inactive | 0.59 µM (active) | 0.148 µM (active) | inactive | – | – | 11.4% [at 9.63 µM] | – | – | – | –
COc1cc([C@H]2Oc3cc([C@H]4Oc5cc(O)cc(O)c5C(=O)[C@H]4O)ccc3O[C@H]2CO)ccc1O | 7.9% | 18.5% | 16.1% | 12.9% | 181% | 85.4% | inactive | inactive | 14.8 µM (active) | 9.35 µM (active) | 16.6 µM (active) | – | – | – | – | – | – | –
C[C@@H](N)c1ccc(C(=O)Nc2ccnc3[nH]ccc23)cc1 | 49.7% | 78.2% | 49.3% | 67.7% | 6.34% | 12.2% | 26.4 µM (active) | inactive | – | – | – | – | – | – | 18.7 µM (active) | – | – | –
O=C(Nc1ccc(OC(F)(F)F)cc1)c1sccc1NCc1ccnc2ccccc12 | 57% | 85.7% | 82.6% | – | 42.4% | 11.5% | 5.9 µM (active) | 6.62 µM (active) | 16.6 µM (active) | 18.7 µM (active) | 18.7 µM (active) | – | – | 58.1% | – | 23.5 µM (active) | 20.9 µM (active) | –
Cc1ccc2c(c1)c1c(n2CCc2ccc(C)nc2)CCN(C)C1 | 113% | 55.3% | – | 135% | 163% | 90.5% | inactive | inactive | – | – | – | – | – | – | inactive | – | – | –
COC(=O)N1CCN(Cc2cccc(NC(=O)Nc3ccc(C)nc3)c2F)CC1 | 20.8% | 71.8% | 41.1% | 29.8% | 149% | 90.8% | inactive | inactive | 8.33 µM (active) | inactive | inactive | – | – | – | – | – | – | –
CNC(=O)[C@H](Cc1ccccc1)NC(=O)[C@H](CC(C)C)[C@H](CSc1cccs1)C(=O)NO | 4.98% | 8.14% | 11.7% | 4.59% | 63.4% | 56.4% | inactive | inactive | 5.9 µM (active) | inactive | inactive | – | – | – | – | – | – | –
CC(C)C[C@H](NC(=O)c1cc2ccccc2s1)C(=O)N1CCN(C(=O)[C@H](CO)NS(=O)(=O)c2ccc(Cl)cc2Cl)CC1 | 11.1% | 47.5% | 20.2% | 10.7% | 29.4% | 67% | inactive | inactive | 23.5 µM (active) | 20.9 µM (active) | 23.5 µM (active) | – | – | 5.88% | – | – | – | –
COc1ccc2c(c1)c(C1=C(c3c[nH]c4ccccc34)C(=O)NC1=O)cn2CCCN(C)C | 5.52% | 8.71% | 12.5% | 5.22% | 8.51% | 8.47% | inactive | inactive | – | – | – | – | – | – | 0.0083 µM (active) | – | – | –
O=C1NC(=O)C(=Cc2ccc(-c3ccc(F)cc3O)o2)S1 | 34.3% | 71.3% | 61.3% | 34.2% | 31.9% | 92.1% | 16.6 µM (active) | 14.8 µM (active) | 23.5 µM (active) | 18.7 µM (active) | 23.5 µM (active) | – | – | – | – | – | – | –
O=C(O)Cc1cccc(OCCCN(Cc2cccc(C(F)(F)F)c2Cl)CC(c2ccccc2)c2ccccc2)c1 | 20.8% | 42.2% | 18.9% | 15.4% | 170% | 117% | inactive | inactive | 20.9 µM (active) | 20.9 µM (active) | 20.9 µM (active) | – | – | 5.3% | – | – | – | inactive
COc1ccnc(CS(=O)c2nc3ccc(OC(F)F)cc3[nH]2)c1OC (stereo unspecified) | 58.5% | 95.8% | 99% | 91% | 282% | 108% | inactive | inactive | inactive | inactive | inactive | – | inactive | – | – | – | – | –
